A selection: hits, their analogues and other compounds. The true share with any hit is near 7.2%.
RE007 growth inh: qHTS Assay for Inhibitors of the HIV-1 protein Vpr | AID 651644, 2012 | Potency, µM (series often up to 92.2 µM), inactives show at the highest dose activity change, negative = less growth, most hits filed as inhibitors | S. pombe RE007 Vpr strain, BacTiter-Glo ATP luminescence, 24 h | actives 0.21% (n = 360,000); active = well fitted falling curve with a large enough effect; inconclusive = small, poorly fitted or top-dose-only effect; inactive = no such curve, though single readings can be large or run the other way; also: nearly all actives have a fitted effect of over 50% in size
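Fission yeast RE007 carrying one integrated HIV-1 vpr copy, seeded at OD 0.01 in PMG+AL medium with 23 nL pinned compound. Grown 24 h at 30 degrees; viability read by BacTiter-Glo luminescence after 5 min.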
LASV entry inh: qHTS for Inhibitors of binding or entry into cells for Lassa Virus. Potency, µM (doses to about 37.9 µM), for inactives: top-dose activity change, negative = inhibition, most hits filed as inhibitors. actives 1.2% (n = 300,000). Lassa virus pseudotype entry inhibition, cell reporter; calls by dose curve; tested in HEK293 cells; also: nearly all actives have a fitted effect of over 50% in size
MARV entry inh: qHTS for inhibitors of binding or entry into cells for Marburg Virus; Potency, µM (top dose mostly 37.8 µM), for inactives: at the top dose activity change, negative = inhibition, hits mostly inhibitors; AID 540276, 2011; actives 1.8% (n = 300,000); Marburg virus pseudotyped entry inhibition, cell reporter; calls by dose curve; tested in HEK293 cells
FMDV inh: High Throughput Screening for Foot and Mouth Disease Virus Antivirals; actives 1.2% (n = 410,000); FMDV antiviral cell-based qHTS; AID 1159524, 2015; Potency, µM (highest dose often 57.9 µM), for the others: top-dose activity change, negative = inhibition, usual class: inhibitors; calls by dose curve; tested in HEK293T cells; also: read-out not given here; nearly all actives have a fitted effect of over 45% in size
HCV inhibitor: qHTS Assay for Inhibitors of Hepatitis C Virus (HCV). Huh7.5.1 HCVcc-Cre infection, luciferase reporter, 44 h. Potency, µM (highest dose often 41.8 µM), without a hit: at the highest dose activity change, negative = inhibition, most hits filed as inhibitors. actives 3.4% (n = 340,000)
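A cell-based infection assay in which seeded cells (1,000 per well) receive test compound after 4 h, are inoculated with HCVcc-Cre at approximately 0.5 moi, and are incubated 44 h before luminescence detection.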
Sm TGR block: qHTS Assay for the Inhibitors of Schistosoma Mansoni Peroxiredoxins; Schistosoma mansoni thioredoxin glutathione reductase (TGR), Q962Y6; actives 3% (n = 360,000); Potency, µM (series often up to 114 µM), without a hit: top-dose activity change, negative = inhibition, usual class: inhibitors; purified TGR, DTNB reduction, TNB absorbance 405 nm; also: nearly all actives have a fitted effect of over 60% in size
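TGR 20 nM + NADPH 100 uM (dispensed conc.), cpd preinc 15 min RT; start with NADPH (500 uM addition) then DTNB (15 mM addition). Kinetic TNB absorbance, 405 nm filter. Four-parameter Hill fit across titration.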
The depositor's hits bear a star; u = inconclusive; x = not tested or not shown; ! = a repeat was not active; [ ] = remark or other dose. Unless noted, calls follow the shape of the dose curve; as a rule, active = well fitted curve in the direction sought with a large enough effect; inconclusive = small, poorly fitted or top-dose-only effect, or another doubt; inactive = no such curve, though single readings can be large; an effect the other way counts as inactive or inconclusive. % is scaled to controls: 0 for no effect and ±100 for the full control effect; potency is read from the fitted curve at half-maximal effect.

SMILES | RE007 growth inh | LASV entry inh | MARV entry inh | FMDV inh | HCV inhibitor | Sm TGR block
O=C(Cn1c(=O)n(Cc2ccc3c(c2)OCO3)c(=O)c2ccccc21)Nc1cccc(Cl)c1 | x | 2.9%[46.1 µM] | 5.8%[46.1 µM] | -5.6% | x | 9.7%
Cc1cccc(C(=O)Nc2nnc(S(=O)(=O)N(C)Cc3ccco3)s2)c1 | -11.9% | 5.9%[46.1 µM] | u | 7.2% | 5.1% | 7.94µM*!
CNC(=O)Oc1ccc(-c2cn3cc(Cl)ccc3n2)cc1 | -24.6% | 7.31µM* | 8.2µM* | u | u | 35.5µM*
Cc1nc2ncccn2c1-c1csc(Nc2ccccc2)n1 | 17.1% | -12.4% | u | u | 11.2µM* | -16.1%
O=C(N/N=C/c1cc(Cl)cc(Cl)c1O)c1ccncc1 | -24.2% | x | x | -14.4% | u | -24.1%
Cn1nc(-c2ccc(OCC(=O)N3CCN(Cc4ccccc4)CC3)cc2)c2ccccc2c1=O | -4.4% | -15.2% | 8.2µM* | 15.8µM* | 6.31µM* | -8.7%
COc1ccc(C(=O)CCS(=O)(=O)c2ccc(C)cc2)cc1OC | u | u | u | u | u | 0.447µM*
Clc1ccccc1Cc1noc(CN2CCN(Cc3ccccn3)CC2)n1 | -1.8% | -2.4% | 12.3%[46.1 µM] | 9.5% | -12.6% | 17.8µM*
O=c1[nH]c(/C=C2\C=Nc3ccccc32)c(O)n1Cc1ccccc1F | -8.7% | x | u | -26.5% | 4.47µM* | x
COc1cc(=O)n2c(c1C(=O)N(C)C(C)c1ccco1)CCN(C(=O)c1ccc(C(C)=O)cc1)CC2 (stereo unspecified) | x | x | x | -8.7% | x | x
Cc1cccc(OCC(=O)NN2C(=O)C3C4C=CC(O4)C3C2=O)c1 (stereo unspecified) | 3.4% | 13.3%[46.1 µM] | u | -10.5% | 3.8% | x
Cc1cc(C)c(O)c(CN(C)Cc2cc(Cl)cc(Cl)c2O)c1 | u | u | 3.16µM* | -23.5% | u | x
Cc1ccc(S(=O)(=O)NCCSc2nnnn2-c2ccc(C(N)=O)cc2)cc1 | -10.3% | x | -2.9% | -1.0% | -1.2% | -3.0%
CO[C@@H]1c2ccccc2[C@H]2C(C(=O)O)c3c(n(C)c4ccccc34)[C@H]2[C@H]1C (stereo partly specified) | x | x | 29.1%[14.2 µM] | x | x | x
Nc1nc(COC(=O)c2ccc3c(c2)OCCO3)nc(Nc2ccccc2)n1 | 2.3% | 2.0% | -9.3% | u | 11.2µM* | -12.0%
COc1ccc(/C=N/NC(=O)c2ccc(NC(=O)c3ccccc3Br)cc2)cc1 | 1.2% | 18.4µM* | -26.1% | -9.4% | u | -1.5%
COc1ccc(NC(=O)N2CC[C@@]3(CCCN(C(C)=O)C3)C2)cc1 | x | x | x | -2.4% | x | x
Cc1ccc(CC(=O)Nc2c(C(=O)N3CCN(c4ccccc4)CC3)oc3ccccc23)cc1 | x | -29.2%[46.1 µM] | u | 47.7% | x | -2.9%
CC(C)(C)CC(=O)Nc1ccccc1N1CCN(c2ccccc2)CC1 | 5.6% | u | u | -8.6% | 5.0% | 4.0%
O=C(NC1CCCCC1)c1cc(-c2ccc(F)cc2)on1 | -0.1% | x | 12.3%[46.1 µM] | 59.6% | -0.9% | -2.0%
CCn1c(=O)cc(OCC(=O)NCc2ccc(C)o2)c2ccccc21 | -6.3% | -0.8% | -19.5% | 12.8% | u | 35.5µM*
CCOC(=O)[C@]12CCCC=C1N(Cc1ccc(Cl)cc1Cl)C(=O)[C@H](CC(=O)NCc1ccc(OC)c(OC)c1)C2 | 14.0% | x | x | u | x | x
Cc1ccc(NC(=O)C2CCN(S(=O)(=O)c3c(C)noc3C)CC2)c(C)c1 | x | -11.8%[46.1 µM] | 20.8%[46.1 µM] | -13.1% | x | 5.3%
Cn1c(O)c(C(=N)COc2ccccc2)c(=O)n(C)c1=O | 4.2% | 18.1% | 8.9% | -15.0% | 1.0% | -16.5%
Cc1c(C(C)C)c(=O)n(-c2ccc(S(=O)(=O)NCc3ccccc3)cc2)n1C | -4.6% | 2µM* | u | u | 0.891µM* | -6.5%
SMILES | RE007 growth inh | LASV entry inh | MARV entry inh | FMDV inh | HCV inhibitor | Sm TGR block
Cc1cc(N(C)Cc2ccccc2)n2nc(-c3ccc(C(C)(C)C)cc3)nc2n1 | x | 10.8%[46.1 µM] | 20.1%[46.1 µM] | -19.4% | x | -12.4%
Nc1cc(=O)nc(SCC(=O)Nc2ccccc2)n1CCc1ccccc1 | x | -10.0%[46.1 µM] | -0.8%[46.1 µM] | 1.7% | x | -12.6%
CCc1ccc(C2c3[nH]c4ccccc4c3CCN2C(=O)CNC(N)=O)cc1 (stereo unspecified) | 9.0% | -23.0% | -17.7% | u | 28.8% | 2.4%
COc1ccccc1N1CCN(C(=S)Nc2ccc(S(=O)(=O)N3CCOCC3)cc2)CC1 | 2.4% | u | u | 25.1µM* | u | -0.9%
S=C(NCc1ccccc1)Nc1cccc2ccccc12 | -6.0% | u | 7.1%[46.1 µM] | 27.2% | 10µM* | -2.9%
O=S(=O)(c1ccc(NC(=S)N2CCN(c3ccccc3F)CC2)cc1)N1CCOCC1 | -9.6% | -29.8% | u | u | u | 7.3%
Cc1ccc(CS(=O)(=O)c2ncc(Cl)c(C(=O)Nc3ccc(OC(F)F)cc3)n2)cc1 | -5.6% | u | u | 25.1µM* | u | 10µM*
Cn1c(=O)c2c(nc(Oc3ccc(F)cc3)n2Cc2ccc(F)cc2)n(C)c1=O | x | 23.4%[46.1 µM] | x | 0.0% | x | 19.8%
CCOC(=O)n1c(=O)n(C)c2ccc(Cl)cc21 | -11.7% | 9.2% | -1.5%[46.1 µM] | -3.1% | 3.16µM* | 29.5%
CCC1Oc2ccc(C)cc2N(CC(=O)NC2CCCCC2)C1=O (stereo unspecified) | 18.3% | 2.1%[46.1 µM] | 4.1%[46.1 µM] | -2.2% | 10.5% | -0.9%
O=C(CSc1nc2ccc(Cl)cc2[nH]1)NC1CCCc2ccccc21 (stereo unspecified) | -13.4% | -25.0%[46.1 µM] | u | 28.2µM* | u | 3.5%
COc1ccc(C(=O)NCC(=O)N/N=C/c2ccco2)cc1OC | 9.6% | 3.7%[46.1 µM] | -21.3%[46.1 µM] | -2.1% | -5.1% | u
COC(=O)C1=C(c2ccccc2)c2ccccc2S(=O)(=O)N1CC(=O)Nc1ccccc1Cl | x | -22.1%[46.1 µM] | u | -4.0% | x | 1.9%
S=c1[nH]nc(-c2cc(-c3ccccc3)n[nH]2)n1/N=C/C=C/c1ccco1 | -0.3% | u | 14.6%[46.1 µM] | 21.8% | 3.0% | 11.2µM*
CCCCNC(=O)C(C)N(CCN(C)C)C(=O)CCCN1C(=O)NC(c2ccc([N+](=O)[O-])cc2)C(C(=O)OCc2ccccc2)=C1C (stereo unspecified) | -11.9% | x | x | 0.0% | 22.4µM* | x
COc1ccc(NC(=O)c2ccc(=O)oc2)cc1 | 3.6% | -27.6% | -15.2% | x | 16.6% | 44.7µM*
C[C@@H]1CC2=CCCC2[C@]2(O1)C(=O)N(Cc1ccc(Br)cc1)c1cccc(Br)c12 (stereo partly specified) | x | u | -25.3%[14.2 µM] | x | x | x

Screens deposited in PubChem by National Center for Advancing Translational Sciences (NCATS).
